# Data as given in PubChem BioAssay AID588676 (Johns Hopkins Ion Channel Center, 2011).
# The whole screen tested about 310,000 compounds, of which about 3,900 (1.3%) were called active.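 Rule for the calls: active = calcium-response B-score plate-corrected more than 3 library SD below zero, starting fluorescence within 5 deviations, no agonist response on first addition; inactive = the rest.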 Only a selection was taken, and actives are over-represented in it overall.
# Molecular target: Mas-related G-protein coupled receptor member X1 (Homo sapiens) (UniProt Q96LB2)
# Test: antagonists of human MrgX1 receptor, primary screen, HEK293 cells, Fluo-4 calcium flux (AID 588676);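 for B-score: peak minus trough fluorescence over baseline after final BAM8-22 challenge near maximal dose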
# Conditions: Fluo-4, BAM8-22 antagonism, at 10 µM; stronger effect = lower value
# Chain of Mas-related G-protein coupled receptor member X1 (Homo sapiens) (Q96LB2 whole entry, looked up): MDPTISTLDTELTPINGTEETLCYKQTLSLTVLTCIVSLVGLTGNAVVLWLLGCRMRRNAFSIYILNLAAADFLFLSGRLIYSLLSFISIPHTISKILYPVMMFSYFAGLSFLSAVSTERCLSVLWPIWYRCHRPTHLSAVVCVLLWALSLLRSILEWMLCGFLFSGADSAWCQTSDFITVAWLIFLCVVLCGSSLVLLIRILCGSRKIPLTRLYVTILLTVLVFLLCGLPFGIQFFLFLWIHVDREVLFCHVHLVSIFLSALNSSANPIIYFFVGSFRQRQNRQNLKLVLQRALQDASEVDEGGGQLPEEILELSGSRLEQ
row,SMILES,B-score
1,CCN1CCN(CCNC(=O)c2ccc3c(c2)NC(=O)/C(=C\c2ccc(OC)c(OC)c2)S3)CC1,inactive
2,O=C(NCC(=O)N1CCN(c2ncc(C(F)(F)F)cc2Cl)CC1)c1ccc(Br)o1,inactive
3,CCS(=O)(=O)N1Cc2ccccc2CC1C(=O)Nc1nc2ccc(F)cc2s1 (configuration not stated),inactive
4,CCc1ccc2[nH]c(=O)c(Cc3ccccc3)c(O)c2c1,inactive
5,CC1(C)CC(=O)C(N=Nc2c(F)cccc2F)=C(O)C1,inactive
6,CCn1c(COc2cccc(OC)c2)nnc1SCC(=O)N1CCOCC1,inactive
7,CCOC(=O)Cn1c(O)c(N=NC(=O)CNC(=O)Cc2ccccc2)c2ccccc21,inactive
8,Cc1ccc(S(=O)(=O)N2[C@@H](c3cccc(Cl)c3)C(C(=O)O)=CC[C@H]2c2ccc(Cl)c(Cl)c2)cc1,-6.18 (active)
9,CC1CCN(S(=O)(=O)c2nnc(NC(=O)COc3ccccc3F)s2)CC1,-4.6 (active)
10,O=C(COC(=O)c1ncc(Cl)c(Cl)c1Cl)NCc1cccs1,inactive
11,COc1cccc(-c2cccc(NC(=O)C3CCN(C4CCC4)CC3)c2)c1,inactive
12,O=C(/C=C/c1ccc(N2CCOCC2)cc1)c1ccccc1,inactive
13,COCCOC(=O)C1=C(C)NC(=O)NC1c1cc2c(cc1Br)OCO2 (configuration not stated),inactive
14,COc1ccc(NS(=O)(=O)c2ccc(NC(=O)c3ccc(N(C)S(C)(=O)=O)cc3)cc2)cc1,inactive
15,C/C(CC(=O)NC(C)(C)C)=N\NC(=O)c1ccco1,inactive
16,CC(=O)c1c(C)[nH]c(C(=O)CN2C(=O)NC(C)(C)C2=O)c1C,inactive
17,COc1cccc(N(CC(=O)Nc2cccc(N(C)S(C)(=O)=O)c2)S(C)(=O)=O)c1,inactive
18,CC(NC(=O)CCCC1CCCCC1)c1ccc(S(N)(=O)=O)cc1 (configuration not stated),inactive
19,CCOC(=O)c1c(N=CN(C)C)c(C#N)c2n1CCCC2,inactive
20,Cc1nn(-c2ccccc2)c(C)c1NC(=O)CCl,inactive
21,Cc1cccc(N2CCN(C(=O)/C=C/c3ccco3)CC2)c1C,inactive
22,Cc1c(C)c(C)c(S(=O)(=O)NCCc2ccccn2)c(C)c1C,inactive
23,CCN1CCN(C2CCCCC2NS(=O)(=O)c2ccc(Cl)cc2)CC1 (configuration not stated),inactive
24,CC(=O)Nc1ccc(S(=O)(=O)N2CCC(C(=O)N[C@@H](Cc3ccccc3)C(=O)O)CC2)cc1,inactive
25,CCn1c(SCC(=O)Nc2ccc(C)cc2)nc2nc3c(cc2c1=O)CCCC3,inactive
26,CCOC(=O)C1=C(O)/C(=C/c2ccc(OCC(=O)Nc3ccc(C)cc3)cc2)N=C1C,inactive

row,SMILES,B-score
1,COc1cc(N2CCCC2)c(OC)cc1/C=C(/C#N)c1cccc(Br)c1,-7.19 (active)
2,O=C(/C(=C/c1cccc(Cl)c1)c1nc2ccccc2[nH]1)c1ccccc1,inactive
3,CCc1cc(=O)oc2cc(C)cc(OC(C)C(=O)O)c12 (configuration not stated),inactive
4,O=C(N/N=C/c1ccco1)c1ccc(C(=O)N/N=C/c2ccco2)o1,inactive
5,CSc1nc2c(c(=O)[nH]1)C(c1cccc(Cl)c1Cl)CC(=O)N2 (configuration not stated),inactive
6,Cc1ccc(CS(=O)(=O)c2ncc(Cl)c(C(=O)Nc3nnc(C)s3)n2)cc1,-6.02 (active)
7,O=c1[nH]c(=O)c2nc3ccccc3nc2[nH]1,-4.56 (active)
8,COc1cccc(CNC(=O)C2CC(=O)N(C3CCCCCCC3)C2)c1 (configuration not stated),inactive
9,Cc1cccc(OCC(=O)NC(=S)Nc2ccccc2N2CCOCC2)c1,inactive
10,CCOC(=O)C1=C(O)CSC1=Nc1cccc(Cl)c1,-5.49 (active)
11,COc1ccc(NC(=S)N2N=CCC2c2ccccc2)cc1 (configuration not stated),-7.31 (active)
12,CN(C)C(CNC(=O)Cc1ccc([N+](=O)[O-])cc1)c1ccccc1 (configuration not stated),inactive
13,CC1CCN(Cc2nc(-c3ccc(Cl)cc3)no2)CC1,inactive
14,CCN(C(=O)CSc1nnnn1-c1ccccc1OC)C1CCS(=O)(=O)C1 (configuration not stated),inactive
15,Cc1nnc(SCC(=O)N2CCOCC2)[nH]c1=O,inactive
16,O=C(NC1CC1)C1=C[C@H](c2coc3ccccc3c2=O)C[C@H](OCCCCO)O1,inactive
17,Cc1ccc(CNC(=O)CSc2nnc3c(n2)[nH]c2ccc(F)cc23)cc1,-5.01 (active)
18,COc1ccc2[nH]c3nc(SCC(=O)NC4CC4)nnc3c2c1,inactive
19,CCOc1ccc(NC(=O)Nc2ccc(N(C)C(C)=O)cc2)cc1,inactive
20,COc1ccc(C2/C(=C(/O)c3ccc4c(c3)CC(C)O4)C(=O)C(=O)N2Cc2ccncc2)cc1 (configuration not stated),inactive
21,N#Cc1cccc(CN2CCC(=O)N([C@H](CO)c3ccccc3)CC2)c1,inactive
22,CN(C)c1ccc(-n2cccc2/C=C2/SC(=Nc3ccc(F)cc3)NC2=O)cc1,-5.31 (active)
23,Cc1cc(C)cc(NC(=S)NCc2ccc(F)cc2)c1,inactive
24,CC(C)OCCCNC(=O)c1cc(Sc2ccc(F)cc2)nc2ccccc12,inactive
25,Cc1cc(N2CCOCC2)nc2ccc(NC(=S)N3CCN(Cc4ccccc4)CC3)cc12,inactive
26,Cc1nnc(CN(C)Cc2cn[nH]c2-c2ccc(-c3ccccc3)cc2)o1,inactive

row,SMILES,B-score
1,O=C1CCC(C(=O)N2CCCCO2)CN1Cc1cccc(C(F)(F)F)c1 (configuration not stated),inactive
2,O=C(O)c1ccc(Cn2c(=S)[nH]c3cc(Cl)ccc3c2=O)cc1,inactive
3,CC(=O)C1=C(C)NC(=O)NC1c1ccc2c(c1)OCO2 (configuration not stated),inactive
4,O=C(Nc1nc2ccccc2s1)c1ccc2c(c1)OCO2,inactive
5,CCCCCCCCCCOC(=O)Cn1c(COc2cccc(OC)c2)[n+](C)c2ccccc21,-13.2 (active)
6,COc1ccc(-n2nc3c(N4CCC(C(=O)NCc5ccccc5)CC4)nnc(C)c3c2C)cc1,inactive
7,CC(=O)c1c(C)[nH]c(C(=O)NCCCN2CCCC2)c1C,inactive
8,Cc1ccccc1N1CCN(S(=O)(=O)c2ccc3ccccc3c2)CC1,inactive
9,Cc1ccc2cc(/C=N/NC(=O)[C@@H]3CCCN3)c(Cl)nc2c1,inactive
10,Cc1cccc(NC(=O)COc2ccccc2C)n1,-4.62 (active)
11,COc1ccc(C(=O)CSc2nccc(=O)[nH]2)cc1,inactive
12,Cc1ccc(Cl)c(OCC(=O)N(C)CC(=O)Nc2ccc(N3CCOCC3)cc2)c1,inactive
13,COc1ccc(N2CCN(CCCNC(=O)C3CCN(S(=O)(=O)N4CCOCC4)CC3)CC2)cc1,inactive
14,Cc1ccc(N(C(=O)Cc2cccs2)C2C=CS(=O)(=O)C2)cc1Cl (configuration not stated),inactive
15,COc1ccc(C)cc1NC(=S)N1CCOCC1,inactive
16,COc1ccc(-n2c(SCC(=O)NCc3cccs3)nnc2-c2ccoc2C)cc1,inactive
17,CCOC(=O)CNC(=O)CSc1ncccc1-c1nc2ccccc2[nH]1,inactive
18,COc1ccc([N+](=O)[O-])cc1-c1nc2ccccc2nc1-c1ccccc1,inactive
19,N/C(=N\OS(=O)(=O)c1cccc([N+](=O)[O-])c1)c1ccncc1,inactive
20,C=CCn1c(=O)c2ccccc2n2c(SCC(=O)N3CCCc4ccccc43)nnc12,inactive
21,O=C(c1c(F)cccc1Cl)N1CCN(S(=O)(=O)c2ccc3c(c2)OCCCO3)CC1,inactive
22,c1cc(-n2cnnn2)ccc1NC1=NCCC1,-5.5 (active)
23,O=C(CC1CCCCC1)NCc1ccc(F)cc1,inactive
24,Cc1cccc(N(C(=O)c2csnn2)C(C(=O)NCc2ccccc2)c2ccncc2)c1 (configuration not stated),inactive
25,COC(=O)c1ccc2ccccc2c1OC1OC(CO)C(O)C(O)C1NC(C)=O (configuration not stated),inactive
26,CCn1c(SCC(=O)Nc2cc(C)ccc2C)nnc1-c1cnccn1,inactive

row,SMILES,B-score
1,COc1ccc(-c2ocnc2C(=O)Nc2ccc3c(c2)CCC3)cc1,inactive
2,CC1CCC(NC(=O)C2c3ccccc3C(=O)N2Cc2ccc3c(c2)OCO3)CC1 (configuration not stated),inactive
3,COCC1CCN(C(=O)CCc2nnc(C3(c4ccc(Cl)cc4)CCC3)o2)C1 (configuration not stated),inactive
4,COc1ccc(/C(O)=C2\C(=O)C(=O)N(Cc3ccco3)C2c2ccc(OC)cc2OC)cc1 (configuration not stated),inactive
5,CC1=NN(c2cccc(Cl)c2)C(=O)C12CC(C)=C(C)CS2 (configuration not stated),inactive
6,Cc1ccc(C)c(S(=O)(=O)N2CCCOC2CNC(=O)C(=O)NC2CCCCC2)c1 (configuration not stated),inactive
7,N#CC1=C(N)Oc2c(sc3ccccc23)C1c1ccco1 (configuration not stated),-4.64 (active)
8,CCOC(=O)c1sc(NC(=O)COc2ncnc3ccccc23)c(C(=O)OCC)c1C,inactive
9,CCOc1ccc(C)cc1S(=O)(=O)NC1CCCCCC1,inactive
10,CCCn1c(=O)c2ccccc2n2c(SCC(=O)/C(C#N)=C(\C)N)nnc12,-7.91 (active)
11,Cc1cc([N+](=O)[O-])ccc1NCc1cccc([N+](=O)[O-])c1,inactive
12,CC(NCc1cccs1)C(=O)Nc1cc(Cl)cc(Cl)c1 (configuration not stated),inactive
13,CN(c1ccccc1)S(=O)(=O)c1ccc(Cl)c(C(=O)OCC(=O)N2CCOCC2)c1,inactive
14,O=C(Nc1ccc(F)c([N+](=O)[O-])c1)C1CC(=O)N(Cc2ccccc2)C1 (configuration not stated),inactive
15,C[C@@H](NC(=O)[C@@H]1Cc2ccccc2CN1)C(=O)NC1CCCC1,inactive
16,COc1ccccc1NC(=O)CCC(=O)OC(C)C(=O)c1ccccc1 (configuration not stated),inactive
17,COc1cc2c(cc1O)C(SC)=NC(C)(C)C2,-5.85 (active)
18,CCOC(=O)C1C(=O)C=C(c2ccc(OC)cc2)CC1c1ccco1 (configuration not stated),-5.76 (active)
19,O=C(Nc1ccc(Cl)cc1)C1c2cccc[n+]2CC(=O)N1Cc1ccc2c(c1)OCO2 (configuration not stated),-6.48 (active)
20,Cn1c(NC(=O)c2ccco2)c(-c2ccccc2Cl)c(=O)c2ccccc21,inactive
21,CCCC(=O)Nc1ccc2c(c1)nc(CCNC(=O)c1ccco1)n2C,inactive
22,O=S(=O)(NC1CCCC1)c1ccc(-n2cnnn2)cc1,inactive
23,CN(C)CCCn1c(=O)n(Cc2ccccc2)c(=O)c2c3c(sc21)CCCCC3,inactive
24,COc1ccccc1OCCC(=O)OCC(=O)NCc1ccccc1,inactive
